Consider 29 compounds from PubChem BioAssay (NCATS).

Experiment [1] is described as follows: Viability qHTS for spleen associated tyrosine kinase inhibitor (SYKi) naive MV4-11 cells (AID 1963823). Further: nearly all actives have a fitted effect of over 40% in size. Conditions: MV4-11 AML viability, CellTiter-Glo luminescence, 72 h; series mostly up to 45 µM. The essentials: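 CellTiter-Glo luminescence, 10 min room-temperature incubation, gave viability. Cells: naive MV4-11 (500/well), treated 72 hr at 37 C, 5% CO2.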
Background: qHTS replaces the single test concentration by a dilution series.

Experiment [2] in a line: Viability qHTS for spleen associated tyrosine kinase inhibitor (SYKi) drug resistant MV4-11 cells (AID 1963824). Further: nearly all actives have a fitted effect of over 35% in size. The settings on record: SYKi-resistant MV4-11 viability, CellTiter-Glo, 72 h; series mostly up to 45 µM. An outline of the steps: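 SYK inhibitor-resistant MV4-11 AML cells, 500 per well, added to predispensed compounds and incubated 72 hr at 37 C, 5% CO2. Viability measured by CellTiter-Glo luminescence after 10 min at room temperature.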

Experiment [3] is described as follows: Cellular viability qHTS for adrenocortical cancer (ACC) cell line SW-13 (AID 1963989). Further: nearly all actives have a fitted effect of over 65% in size.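 On activity (max response): cells grown in serum-free medium with ITS supplement; on the % scale 0 is the no-effect control and ±100 the full control effect.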 Conditions: SW-13 ACC cells viability, CellTiter-Glo, 48 h; activity (max response): stronger effect = lower value. An outline of the steps:
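SW-13 cells in ITS-supplemented serum-free DMEM were plated overnight, then exposed for 48 h at 37C to compound titrations (up to 46 uM final). Viability was read by CellTiter-Glo luminescence; four-parameter logistic fits gave IC50 and efficacy.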

Experiment [4] is described as follows: Cellular viability qHTS for adrenocortical cancer (ACC) cell line NCI-H295R (AID 1963990). Further: nearly all actives have a fitted effect of over 60% in size. Conditions: CellTiter-Glo ATP luminescence, 48 h; series mostly up to 46.1 µM. An outline of the steps: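 Luminescent ATP read-out (CellTiter-Glo, 20 min RT) after 48 h drug exposure of NCI-H295R cells; a titration up to 46 uM final. Data normalized to doxorubicin (100% inhibition) and DMSO (0%); 4-parameter fit gives IC50, max response.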

Several values for one entry are separate records, joined by “and”; a condition that tells them apart may be missing. Equal entries are not always repeated. Results filed as inconclusive are left out. More than one record can exist for a structure, and the calls need not agree. Activity calls are given as the source filed them. The call rests on the fitted dose curve; in most records, active means well fitted curve in the direction sought with a large enough effect; inconclusive means small, poorly fitted or top-dose-only effect, or another doubt; inactive means no such curve, though single readings can be large; an effect the other way counts as inactive or inconclusive.
Potency means the concentration at half of the fitted maximal effect.

`CC(C)c1c(C(=O)Nc2ccccc2)c(-c2ccccc2)c(-c2ccc(F)cc2)n1CC[C@@H](O)C[C@@H](O)CC(=O)O`: the Potency in experiment [1] was 2.99 µM (active) and 1.93 µM (active) and 1.82 µM (active); in experiment [2], 2.11 µM (active) and 1.09 µM (active) and 910 nM (active). For the same compound, the activity (max response) in experiment [3] was -20.9% (inactive) and -15.4% (inactive). In experiment [4], the Potency result was “inactive”.
With `O=C(O)CCC(=O)c1ccc(-c2ccccc2)cc1`, the Potency result in experiment [1], in experiment [2] and in experiment [4] was “inactive” throughout. Moreover, the activity (max response) in experiment [3] is 23% (inactive).
With `CC(C(=O)O)c1ccc2c(c1)[nH]c1ccc(Cl)cc12` (stereo unspecified), the Potency entry in experiment [1], in experiment [2] and in experiment [4] was “inactive” each time. In addition, the activity (max response) in experiment [3] was -19.1% (inactive).
`COc1cc2c(cc1OC)C(=O)CC2`: the Potency entry in experiment [1], in experiment [2] and in experiment [4] was “inactive” throughout. The activity (max response) in experiment [3] is 12.7% (inactive).
Regarding `CN(C)CCCSc1ccccc1NC(=O)/C=C/c1ccccc1`, the Potency result in experiment [1], in experiment [2] and in experiment [4] was “inactive” throughout. For the same compound, the activity (max response) in experiment [3] is 8.03% (inactive).
As to `CCN(Cc1ccncc1)C(=O)C(CO)c1ccccc1` (stereo unspecified), the Potency result in experiment [1], in experiment [2] and in experiment [4] was “inactive” each time. Moreover, in experiment [3], the activity (max response) is -0.134% (inactive).
In the case of `CCN(CC)CC(=O)OCC(=O)[C@@]1(O)CC[C@H]2[C@@H]3CCC4=CC(=O)CC[C@]4(C)[C@H]3[C@@H](O)C[C@@]21C`, the Potency result in experiment [1], in experiment [2] and in experiment [4] was “inactive” each time. Besides, the activity (max response) in experiment [3] was 11.9% (inactive).
On to `CCCCCCCCCCCCCCCC(=O)NCCO`, for which the Potency entry in experiment [1], in experiment [2] and in experiment [4] was “inactive” throughout. The activity (max response) in experiment [3] is 3.88% (inactive).
With `CN(C)C(N)=NC(=N)N`, the Potency entry in experiment [1], in experiment [2] and in experiment [4] was “inactive” in each case. In addition, in experiment [3], the activity (max response) is 1.52% (inactive).
For `CC(C(=O)O)c1ccc(C(=O)c2ccccc2)s1` (stereo unspecified), the Potency entry in experiment [1], in experiment [2] and in experiment [4] was “inactive” throughout. Besides, the activity (max response) in experiment [3] is -5.09% (inactive).
In the case of `CO[C@H]1O[C@@H]2O[C@@]3(C)CC[C@H]4[C@H](C)CC[C@@H]([C@H]1C)[C@@]24OO3`, the Potency is 1320 nM (active) in experiment [1] and 934 nM (active) in experiment [2]. Moreover, in experiment [3], the activity (max response) is 0.283% (inactive). Further, the Potency entry in experiment [4] was “inactive”.
On the same counts, the results for `CCN1CCCC(OC(=O)C(c2ccccc2)c2ccccc2)C1` (stereo unspecified) are “inactive”, “inactive”, -12.5% (inactive) and “inactive”.
As to `CS(=O)(=O)N1CCC(NC(=O)c2[nH]ncc2NC(=O)c2c(Cl)cccc2Cl)CC1`, the Potency in experiment [1] is 934 nM (active); in experiment [2], 291 nM (active); in experiment [3], 3.98 µM (active); in experiment [4], 11.2 µM (active).
Turning to `COc1cc2c(Oc3ccc4[nH]c(C)cc4c3F)ccnc2cc1OCC1(N)CC1`, the Potency was 4170 nM (active) in experiment [1], 4170 nM (active) in experiment [2], 11.2 µM (active) in experiment [3] and 10 µM (active) in experiment [4].
Regarding `CCCOc1ccn2c(C(C)=O)cc(-c3ccccc3S(C)(=O)=O)c2c1`, the Potency was 20900 nM (active) in experiment [1] and 14800 nM (active) in experiment [2]. Besides, in experiment [3], the activity (max response) was 0.517% (inactive). Besides, the Potency entry in experiment [4] was “inactive”.
On the same counts, the results for `CCCCNC(=O)NS(=O)(=O)c1ccc(C)cc1` are “inactive”, “inactive”, 2.87% (inactive) and “inactive”.
Take `CC(C)n1nc(-c2cc3cc(O)ccc3[nH]2)c2c(N)ncnc21`: the Potency in experiment [1] was 116 nM (active); in experiment [2] it was 668 nM (active) and 291 nM (active); in experiment [3], 5.8 µM (active) and 14.1 µM (active); in experiment [4], 2.31 µM (active) and 10 µM (active).
As to `CCC(=O)NC[C@H](Cc1ccc(OCCc2nc(-c3ccccc3)oc2C)cc1)N/C(C)=C\C(=O)c1ccc(C(F)(F)F)cc1`, the Potency was 16600 nM (active) in experiment [1] and 11800 nM (active) in experiment [2]. For the same compound, the activity (max response) in experiment [3] was -7.93% (inactive). In addition, the Potency result in experiment [4] is “inactive”.
For `C=CC(=O)Nc1cccc(Nc2nc(Nc3ccc(NC4CN(CCF)C4)cc3OC)ncc2C(F)(F)F)c1`, the Potency in experiment [1] is 1.3 µM (active) and 662 nM (active); in experiment [2] it was 1.3 µM (active) and 1.48 µM (active); in experiment [3], 2.51 µM (active); in experiment [4], 8.91 µM (active).
Consider `CN1CCC(c2c(O)cc(O)c3c(=O)cc(-c4ccccc4Cl)oc23)C1CO` (stereo unspecified), for which the Potency in experiment [1] was 742 nM (active); in experiment [2] it was 590 nM (active); in experiment [3], 3.16 µM (active); in experiment [4], 3.16 µM (active).
With `C[C@H]1[C@H](O)O[C@@H]2O[C@@]3(C)CC[C@H]4[C@H](C)CC[C@@H]1[C@@]24OO3`, the Potency in experiment [1] is 731 nM (active); in experiment [2] it was 731 nM (active); in experiment [3], 12.6 µM (active); in experiment [4], 3.55 µM (active).
As for `CC(C)NCC(O)c1cc(O)cc(O)c1` (stereo unspecified), the Potency entry in experiment [1], in experiment [2] and in experiment [4] was “inactive” in each case. For the same compound, the activity (max response) in experiment [3] was 13.2% (inactive).
Consider `Cc1cc(OCc2nnc(SC3CCCC3)n2-c2cccnc2)ccc1-c1ccc(S(C)(=O)=O)cc1`, for which the Potency in experiment [1] is 184 nM (active); in experiment [2] it was 116 nM (active). For the same compound, the activity (max response) in experiment [3] is -6.15% (inactive). In addition, in experiment [4], the Potency entry is “inactive”.
As to `Nc1ccc(/C=C/C(=O)NCc2cc3cc(-c4ccc(C(=O)N5CCC(F)(F)CC5)cc4)cc(-c4ccc(F)cc4)c3o2)cn1`, the Potency in experiment [1] was 148 nM (active) and 184 nM (active); in experiment [2], 206 nM (active); in experiment [3], 1.12 µM (active); in experiment [4] it was 1 µM (active).
In the case of `c1ccc2[nH]ccc2c1`, the Potency result in experiment [1], in experiment [2] and in experiment [4] was “inactive” each time. Also, the activity (max response) in experiment [3] is 10.5% (inactive).
For the compound `O=Cc1ccc(O)c(O)c1O`, the Potency entry in experiment [1] and in experiment [2] was “inactive” throughout. In experiment [3], the activity (max response) was -7.42% (inactive). For the same compound, in experiment [4], the Potency is 18.4 µM (active).
Regarding `CC(C)(C)Sc1c(CC(C)(C)C(=O)O)n(Cc2ccc(Cl)cc2)c2ccc(OCc3ccc4ccccc4n3)cc12`, the Potency result in experiment [1] was “inactive and 16.6 µM (active)”; in experiment [2], “inactive and 11.8 µM (active)”. Further, the activity (max response) in experiment [3] is 0.331% (inactive). Further, the Potency result in experiment [4] is “inactive”.
Take `COc1cccc(OCCCN)c1-c1cc(Nc2cnc(C#N)cn2)n[nH]1`: the Potency in experiment [1] was 14.6 nM (active) and 5.9 nM (active); in experiment [2] it was 11.6 nM (active). Moreover, the activity (max response) in experiment [3] is -3.44% (inactive). Further, in experiment [4], the Potency entry was “inactive”.
As for `Cc1cc(O)c(C)c(C)c1O`, the Potency result in experiment [1], in experiment [2] and in experiment [4] was “inactive” each time. In addition, the activity (max response) in experiment [3] was 6.25% (inactive).
